Test in all cases: NCI-60 one-dose screen, 48 h (100 = growth as untreated, 0 = no growth, -100 = all killed)
The subject of one test is SR leukemia. To be noted: 10 µM unless noted.
The next test relates to RPMI-8226 leukemia. The following applies: 10 µM unless noted.
For the next test, the system named is OVCAR-8 ovarian. The following applies: 10 µM unless noted.
For a further test, the system named is OVCAR-5 ovarian. The following applies: 10 µM unless noted.
In another test the test system is OVCAR-4 ovarian. To be noted: 10 µM unless noted.
A further test deals with SK-OV-3 ovarian. To be noted: 10 µM unless noted.
In another test the test system is IGROV1 ovarian. The following applies: 10 µM unless noted.
For another test, the system named is OVCAR-3 ovarian. The following applies: 10 µM unless noted.
A further test has as its system NCI/ADR-RES ovarian. The following applies: 10 µM unless noted.
For a further test, the system named is T-47D breast. The following applies: 10 µM unless noted.
The test system of a further test is BT-549 breast. To be noted: 10 µM unless noted.
In another test the test system is MDA-MB-435 melanoma. The following applies: 10 µM unless noted.
The subject of the next test is SW-620 colon. The following applies: 10 µM unless noted.
For another test, the system named is MCF7 breast. To be noted: 10 µM unless noted.
In the next test the test system is HCT-116 colon. To be noted: 10 µM unless noted.
For the next test, the system named is HCC-2998 colon. To be noted: 10 µM.
A further test concerns KM12 colon. To be noted: 10 µM unless noted.

Each structure is given as a SMILES string. Compounds without any hit were thinned out: in the full panel of roughly 83,000, 20% have a hit.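 Step 1: grow cells in 96-well plates. Step 2: add test compound at a single concentration. Step 3: incubate 48 h. Step 4: record percent growth.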 Unmarked numbers belong to inactive results. The source made the active and inactive calls. How the source made its calls: active means growth percent below 10; inactive means the rest.

For the compound `Cc1cc(C(=O)NOCCO)c(Nc2ccc(I)cc2F)n(C)c1=O`, the growth in the test on SR leukemia was 71.3%; in the test on RPMI-8226 leukemia, 78.8%; in the test with OVCAR-8 ovarian, 67.9%; in the test on OVCAR-5 ovarian, 20.3%; in the test with OVCAR-4 ovarian, 71.3%; in the test on SK-OV-3 ovarian, 57.3%. Further, the growth with IGROV1 ovarian is 28%; in the test with OVCAR-3 ovarian, 106%; in the test on NCI/ADR-RES ovarian, 76.2%; with T-47D breast, 103%; with BT-549 breast it was 85.7%; in the test on MDA-MB-435 melanoma, 35.4%. In addition, the growth in the test with SW-620 colon was 24.8%; with MCF7 breast, 94.7%; in the test with HCT-116 colon it was 15.2%; in the test with HCC-2998 colon, -16.6% (active); in the test on KM12 colon, 28.4%.
`O=C(Cc1ccc(-c2ccc(OCCN3CCOCC3)cc2)cn1)NCc1ccccc1`: the growth is 6.9% (active) in the test with SR leukemia; 14.5% in the test on RPMI-8226 leukemia; 1.32% (active) with OVCAR-8 ovarian; 29.9% in the test on OVCAR-5 ovarian; 47.9% with OVCAR-4 ovarian; -11.9% (active) in the test with SK-OV-3 ovarian. Moreover, the growth with IGROV1 ovarian was 15.5%; with OVCAR-3 ovarian, 20.3%; in the test with NCI/ADR-RES ovarian, 0.0856% (active); in the test with T-47D breast it was 34.2%; with BT-549 breast it was 3.61% (active); in the test with MDA-MB-435 melanoma, -21.8% (active). The growth in the test on SW-620 colon was 21.3%; in the test on MCF7 breast, 10.7%; with HCT-116 colon, 6.1% (active); in the test with HCC-2998 colon it was 8.15% (active); in the test on KM12 colon it was 6.91% (active).
Consider `Nc1nc(N)c2nc(-c3cccc(O)c3)c(-c3cccc(O)c3)nc2n1`, for which the growth in the test with SR leukemia is 82%; in the test with RPMI-8226 leukemia, 83.5%; in the test with OVCAR-8 ovarian it was 77.2%; in the test with OVCAR-5 ovarian, 78.1%; in the test on OVCAR-4 ovarian, 93.8%; in the test with SK-OV-3 ovarian it was 52.8%. In addition, the growth is 42.1% in the test with IGROV1 ovarian; 57.4% with OVCAR-3 ovarian; 89.5% with NCI/ADR-RES ovarian; 2.15% (active) in the test with T-47D breast; 47.8% in the test with BT-549 breast; 97.4% with MDA-MB-435 melanoma. Besides, the growth in the test with SW-620 colon was 90.8%; with MCF7 breast, 70.1%; in the test on HCT-116 colon it was 77.9%; with HCC-2998 colon it was 94.6%; in the test on KM12 colon, 90.6%.
As to `COc1cc(N2CCC(N3CCN(C)CC3)CC2)ccc1Nc1ncnc(Nc2ccccc2S(=O)(=O)C(C)C)n1`, the growth with SR leukemia was 12.7%; in the test on RPMI-8226 leukemia it was 101%; in the test on OVCAR-8 ovarian, 99.3%; with OVCAR-5 ovarian, 98.3%; in the test on OVCAR-4 ovarian, 113%; with SK-OV-3 ovarian it was 87.4%. For the same compound, the growth with IGROV1 ovarian is 103%; in the test with OVCAR-3 ovarian, 105%; in the test with NCI/ADR-RES ovarian, 109%; with T-47D breast it was 74.7%; with BT-549 breast it was 104%; in the test on MDA-MB-435 melanoma it was 108%. The growth with SW-620 colon is 100%; in the test with MCF7 breast, 88.6%; in the test on HCT-116 colon, 88.2%; in the test on HCC-2998 colon it was 97.3%; with KM12 colon, 109%.
As for `CC/C(=C(\c1ccc(OCCN2CCCCCCC2)cc1)c1ccc(OC(=O)C2CCCCC2)cc1)c1ccc(Cl)cc1`, the growth in the test with SR leukemia was 78.5%; in the test with RPMI-8226 leukemia, 107%; in the test with OVCAR-8 ovarian it was 100%; with OVCAR-5 ovarian, 89.9%; in the test with OVCAR-4 ovarian, 108%; in the test with SK-OV-3 ovarian, 111%. The growth with IGROV1 ovarian was 103%; with OVCAR-3 ovarian it was 99.1%; with NCI/ADR-RES ovarian, 105%; in the test with T-47D breast, 77.4%; in the test with BT-549 breast, 116%; in the test with MDA-MB-435 melanoma, 99.8%. Besides, the growth is 95.5% with SW-620 colon; 48.5% in the test on MCF7 breast; 87.3% in the test with HCT-116 colon; 109% in the test on HCC-2998 colon; 97.1% with KM12 colon.
For `CCn1cc(-c2ccnc3[nH]c(-c4cccc(CN(C)C)c4)cc23)c(-c2ccc(NC(=O)N(C)C)cc2)n1`, the growth is -15.8% (active) in the test with SR leukemia; 3% (active) in the test with RPMI-8226 leukemia; 24.9% in the test with OVCAR-8 ovarian; 24.5% in the test on OVCAR-5 ovarian; 41.1% in the test on OVCAR-4 ovarian; -0.688% (active) with SK-OV-3 ovarian. In addition, the growth with IGROV1 ovarian is 26.3%; with OVCAR-3 ovarian it was 48.1%; in the test with NCI/ADR-RES ovarian, 72.4%; in the test with T-47D breast it was 58%; with BT-549 breast, 14.1%; in the test on MDA-MB-435 melanoma, 51.3%. Moreover, the growth was 2.66% (active) with SW-620 colon; 16.1% with MCF7 breast; 8.47% (active) with HCT-116 colon; 60% in the test with HCC-2998 colon; 11.1% in the test with KM12 colon.
With `COc1cc(Nc2ncc(F)c(Nc3ccc4c(n3)N(COP(=O)(O)O)C(=O)C(C)(C)O4)n2)cc(OC)c1OC`, the growth in the test on SR leukemia is 21.6%; in the test with RPMI-8226 leukemia, 46.4%; in the test with OVCAR-8 ovarian it was 28.7%; in the test with OVCAR-5 ovarian, 17.6%; with OVCAR-4 ovarian it was 44.1%; in the test with SK-OV-3 ovarian it was -41.4% (active). The growth with IGROV1 ovarian is -17.6% (active); in the test with OVCAR-3 ovarian, 43.4%; in the test on NCI/ADR-RES ovarian, 20.5%; in the test with T-47D breast, 14.4%; in the test with BT-549 breast, 1.78% (active); in the test on MDA-MB-435 melanoma, 26.5%. Besides, the growth with SW-620 colon was 38.2%; in the test on MCF7 breast it was 25.7%; in the test with HCT-116 colon it was 22.1%; in the test on HCC-2998 colon it was 66.8%; in the test on KM12 colon it was 11.7%.
Regarding `COc1cccc(NC(=O)Nc2ccc(Nc3ncnc4sc5c(c34)CCN(C(=O)CCl)C5)cc2)c1`, the growth was 77.8% with SR leukemia; 93.3% in the test with RPMI-8226 leukemia; 84.4% with OVCAR-8 ovarian; 103% in the test on OVCAR-5 ovarian; 126% with OVCAR-4 ovarian; 93.8% in the test with SK-OV-3 ovarian. The growth is 82.6% with IGROV1 ovarian; 104% in the test on OVCAR-3 ovarian; 102% with NCI/ADR-RES ovarian; 86.6% in the test with T-47D breast; 99.1% in the test with BT-549 breast; 109% in the test with MDA-MB-435 melanoma. Further, the growth with SW-620 colon is 102%; in the test with MCF7 breast, 87.3%; in the test with HCT-116 colon, 93.5%; with HCC-2998 colon, 115%; in the test with KM12 colon, 98.1%.
As to `C=CC(=O)Nc1cc(Nc2nccc(-c3cn(C)c4ccccc34)n2)c(OC)cc1N(C)CCN(C)C`, the growth in the test on SR leukemia was -24% (active); in the test on RPMI-8226 leukemia, -22% (active); with OVCAR-8 ovarian, -25.4% (active); with OVCAR-5 ovarian it was -56.5% (active); in the test with OVCAR-4 ovarian, -13.5% (active); with SK-OV-3 ovarian it was 15.4%. Further, the growth is -48.8% (active) with IGROV1 ovarian; -55.3% (active) with OVCAR-3 ovarian; -38.8% (active) in the test on NCI/ADR-RES ovarian; -60.8% (active) in the test on T-47D breast; -39.7% (active) with BT-549 breast; -93.9% (active) in the test on MDA-MB-435 melanoma. Besides, the growth with SW-620 colon is -63.7% (active); in the test with MCF7 breast it was -61.3% (active); in the test on HCT-116 colon, -79.8% (active); in the test on HCC-2998 colon, -86.4% (active); with KM12 colon it was -47.7% (active).

The record behind these values is PubChem BioAssay (NCI).
